# BCR signal inh – inhibitors of chronic active B-cell receptor signaling; ABC-DLBCL IkBa-CBG/CBR reporter, luminescence ratio, 4 h; Potency, µM (doses to about 46.1 µM), without a hit: top-dose activity change, negative = inhibition, actives largely listed as inhibitors; 0.05% of 340,000 active; active = well fitted inhibition curve with a large enough effect in the signal ratio, with a control signal flat, not every such curve was filed as active; inconclusive = small, poorly fitted or top-dose-only effect, or effect the other way, or a change in a side signal; the % refers to the signal ratio;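 also: plate controls were basal doxycycline-induced cells for no effect and cells given 10 µM MG132 for full effect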
#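 Compounds up to 46 uM were incubated four hours with TMD8 cells whose green CBG68 luciferase is fused to IkappaBalpha; red CBR luminescence normalised the signal, and concentration-effect curves were fitted to fusion, red and ratio data.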
# FUS yeast rescue – rescues growth of FUS-expressing yeast; AID 1347120; Potency, µM (series often up to 76.6 µM), most hits filed as activators; S. cerevisiae FUS-expressing, growth rescue, OD600, 24 h; 0.24% of 390,000 active;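 also: plate controls were DMSO vehicle for no effect and reference control for full effect; nearly all actives have a fitted effect of over 55% in size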
#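 FUS-expressing yeast, raffinose-pregrown, induced in 2% galactose minimal medium at OD 0.005; compounds in a dilution series, 24hr at 30C. Growth restoration read as absorbance at 600 nm. CP55940 positive control, DMSO negative.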
# TDP43 rescue – rescues yeast growth from TDP-43 toxicity | TDP-43 expressing yeast growth rescue, BacTiter-Glo, 24 h | Potency, µM (series often up to 46.1 µM), for inactives: at the highest dose growth rescue (activation), actives largely listed as activators | 1.8% of 410,000 active; also: % of control where 0% means no effect; nearly all actives have a fitted effect of over 50% in size
#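 Cell-based yeast growth screen: TDP-43 expression induced in galactose, inoculum OD600=0.02 after raffinose pregrowth to mid-log. Read-out BacTiter-Glo luminescence at 24 hr, 30 deg C; inhibition of toxicity seen as signal increase.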
# aSyn rescue – rescues yeast growth from alpha-synuclein toxicity | Potency, µM (doses to about 46.1 µM), inactives show at the highest dose growth rescue (activation), actives largely listed as activators | Yeast expressing alpha-synuclein, growth rescue, BacTiter-Glo, 24 h | 0.14% of 370,000 active | AID 652106; also: % of control where 0% means no effect; nearly all actives have a fitted effect of over 65% in size
#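 Rescue of yeast growth: cells expressing toxic alpha-synuclein, induced in galactose at OD600 0.02, incubated with compound 24 h at 30 C. ATP luminescence quantified growth; inhibitors of toxicity appear as activators.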
# Abeta yeast res – restores growth of yeast expressing A-beta42 peptide; 0.063% of 410,000 active; Potency, µM (titrated, usually from 46.1 µM), hits mostly activators; yeast expressing A-beta42, growth rescue, OD600, 48 h; response scale: 0% DMSO, 100% iron-clioquinol control; also: nearly all actives have a fitted effect of over 55% in size
#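 Yeast growth medium received pinned compounds, then yeast cells expressing toxic A-beta were added; plates incubated at 30 C for 48 hr. Growth read as absorbance at 600 nm, normalized to DMSO and equimolar FeCl3 plus clioquinol controls.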
# uPA surface inh – inhibitors of cell surface uPA generation; Potency, µM (highest dose often 38.3 µM), without a hit: top-dose activity change, negative = inhibition, usual class: inhibitors; cell surface uPA generation assay, qHTS; AID 540303; 0.31% of 330,000 active; active = well fitted inhibition curve with a large enough effect; inconclusive = small, poorly fitted or top-dose-only effect; inactive = no such curve, though single readings can be large or run the other way; tested in mouse RAW 264.7 cells; also: % is scaled to controls: 0 for no effect and ±100 for the full control effect; nearly all actives have a fitted effect of over 55% in size
# Active calls of the source: *; i = inactive; ? = inconclusive; . = no result given; [ ] = dose if it differs, or a comment. A selection: hits, their analogues and other compounds. The true share with any hit is near 2.3%. Unless noted, calls follow the shape of the dose curve; as a rule, active = well fitted curve in the direction sought with a large enough effect; inconclusive = small, poorly fitted or top-dose-only effect, or another doubt; inactive = no such curve, though single readings can be large; an effect the other way counts as inactive or inconclusive. Potency is read from the fitted curve at half-maximal effect.
SMILES,BCR signal inh,FUS yeast rescue,TDP43 rescue,aSyn rescue,Abeta yeast res,uPA surface inh
C=CCC[C@H](Cc1ccc(F)cc1)C(=O)OC[C@@H]1CCCN1C(=O)[C@@H](CC=C)CC(=O)NCCO,0.9%,i,12.6%,1.4%,i,-0.5%
COc1cccc(CNC(=O)c2cccc(NC(=O)c3nsc4ccccc34)c2)c1,.,i,35.5µM*,.,i,.
COc1cc(OC)cc(C(=O)Nc2cccc(-c3cn4ccsc4n3)c2)c1,.,?,22.4µM*,.,i,.
COc1cc(OC)cc(C(=O)NCCc2csc(-c3ccc(C(F)(F)F)cc3)n2)c1,.,i,17.8µM*,.,i,.
COC(=O)c1cc2oc3ccccc3c2n1Cc1nc(-c2ccccc2C)oc1C,.,i,12.8%,.,i,.
CCc1nnc(NC(=O)c2nc(S(=O)(=O)Cc3ccccc3)ncc2Cl)s1,?,i,20.1%,6.6%,i,9.1%
Cc1ccc(NS(=O)(=O)c2ccc(-c3cc(C)no3)cc2)c(Br)c1,.,i,22.4µM*,.,i,.
CCOC(CNCc1cc(C)c2[nH]c3ccccc3c2c1C)OCC,.,i,15.4%,15.3%,i,-2.2%
O=C(CSc1nnc(COc2ccccc2)n1-c1ccccc1)Nc1ccc(S(=O)(=O)Nc2nccs2)cc1,.,20µM*,.,.,.,.
Cc1cccc(C)c1NC(=O)C(c1ccc(C#N)cc1)n1c(=O)c(-c2cc3ccccc3[nH]2)nc2ccccc21 (stereo unspecified),.,i,10µM*,29.4%,?,.
CC(C)CC(N)c1csc(NC(=O)NCCc2ccccc2)n1 (stereo unspecified),.,i,12.4%,1.8%,i,.
c1ccc2c(c1)OCC(c1nn3c(Cn4nnc5ccccc54)nnc3s1)O2 (stereo unspecified),-2.5%,31.6µM*,-3.3%,-2.8%,i,.
CC(=O)c1sc(Nc2cccc(C)c2)nc1C,1.6%,i,7.08µM*,0.2%,i,-5.0%
N#Cc1ccccc1OCC(=O)Nc1ccc2c(c1)OCCCO2,?,i,12.6µM*,16.8%,i,1.4%
CC(=O)Nc1cc(C(=O)NCc2ccco2)ccc1Sc1ccc(F)cc1,8.5%,i,-5.6%,-0.8%,i,-4.1%
CCCCOC(=O)C1=C(C)NC(=O)NC1c1cccc([N+](=O)[O-])c1 (stereo unspecified),-11.3%,i,20.3%,0.0%,i,11.4%
Cc1cccc(C)c1NC(=O)C(c1ccncc1)n1c(=O)c(-c2cc3ccccc3[nH]2)nc2ccccc21 (stereo unspecified),.,?,14.1µM*,5.1%,i,.
O=Cc1ccc(-n2cc(C=O)c3ccccc32)cc1,1.2%,i,2.9%,0.8%,i,-0.7%
COc1cccc(/C=C/C(=O)Nc2ccccc2N2CCOCC2)c1,?,i,22.4µM*,-18.5%,i,-4.4%
O=C(NCc1ccc(Cl)cc1)c1ccc2c(c1)N(Cc1ccccc1F)C(=O)c1ccccc1S2=O (stereo unspecified),.,28.2µM*,0.4%,.,i,.
O=C(Cc1ccc2c(c1)OCCO2)N1CCN(c2ccccc2)CC1,-3.7%,i,-14.9%[9.22 µM],5.9%,i,-11.9%
COc1ccc(CCNc2ncnc3c2cnn3-c2cc(Cl)ccc2C)cc1,-1.8%,i,20µM*,.,i,.
O=C(COc1ccccc1)N1CCN(c2ncccn2)CC1,3.7%,i,5.6%,5.8%,i,0.1%
COc1cc(NC(=O)N2CCNC2=O)cc(C(=O)Nc2cccc(C(F)(F)F)c2)c1,17.8µM*,i,0.0%,-1.4%,i,?
Cc1ccc(C(=O)NC(=S)NCc2ccccc2)cc1,8.3%,i,15.8µM*,-8.6%,?,-5.6%
SMILES,BCR signal inh,FUS yeast rescue,TDP43 rescue,aSyn rescue,Abeta yeast res,uPA surface inh
CC(C)=CC(=O)Nc1ccc(OCc2ccccc2)cc1,-5.7%,i,12.6µM*,-20.7%,i,6.0%
COCc1c(C(=O)NCC2COc3ccccc3O2)oc2ccccc12 (stereo unspecified),1.6%,i,31.6µM*,0.8%,i,3.7%
COCCN=c1scc(-c2cc(OC)c(OC)c(OC)c2)n1/N=C/c1c(C)[nH]c2ccccc12,-15.0%,12.6µM*,22.4µM*,-17.6%,i,-11.4%
O=C(COc1ccc(Br)cc1)NCC1COc2ccccc2O1 (stereo unspecified),?,i,25.1µM*,?,i,-3.6%
O=C(N/N=C\c1ccccn1)C1COc2cc3ccccc3cc2O1 (stereo unspecified),?,i,8.9%,20µM*,?,-1.1%
Cc1cccc(NCc2ccc([N+](=O)[O-])s2)c1,-4.6%,i,?,26.9%,i,-1.9%
COc1cc(C(=O)O)cc(OC)c1OCc1cc(C(=O)O)oc1C,0.5%,i,-1.6%,-4.4%,i,5.2%
CC(CNC(=O)Cn1ccc(N)nc1=O)c1ccccc1 (stereo unspecified),2.7%,i,-4.9%,0.8%,i,0.5%
O=C(CSc1ccnc(=O)[nH]1)NCc1ccc(F)cc1,?,i,3.16µM*,.,i,.
CC(=O)C(C)Oc1ccc2c3c(c(=O)oc2c1C)CCCC3 (stereo unspecified),-0.6%,i,20µM*,2.2%,i,-13.7%
O=C(/C=C/c1ccco1)NC(=S)Nc1ccccc1N1CCOCC1,6.9%,i,25.1µM*,2.1%,i,-3.9%
CCOc1ccc(NC(=S)N2C3CCCC2CC(NC(=O)C2CC2)C3)cc1 (stereo unspecified),0.2%,i,-13.3%,-0.9%,i,1.5%
CCc1ccc2nc(N(Cc3cccnc3)C(=O)c3cccs3)sc2c1,?,i,31.6µM*,.,i,.
COc1cc(OC)c(NC(=O)Cn2ncn3c(cc4cc(C)ccc43)c2=O)cc1Cl,.,i,14.8%,.,i,.
Cc1ccnc(NS(=O)(=O)c2ccc(NC(=O)Cc3cccs3)cc2)n1,-1.2%,?,13.5%,3.6%,i,3.9%
O=C1[C@@H]2CSC(c3ccc(C(F)(F)F)cc3)N2C(=O)N1c1ccccc1 (stereo partly specified),.,i,12.6µM*,.,i,.
COc1ccc(C(C)(O)c2nc(-c3csc4ccccc34)cs2)cc1 (stereo unspecified),.,i,22.4µM*,27.2%,?,.
COc1cc(/C=N/NC(=S)NC2CC3CCC2C3)ccc1O (stereo unspecified),?,i,22.4µM*,-9.3%,11.2µM*,-22.5%
Cc1ncc(S(=O)(=O)c2ccccc2)c(-c2ccc(Cl)cc2Cl)n1,6.3%,i,?,17.9%,i,4.0%
O=S(=O)(c1cc(Cl)ccc1Cl)N1CCCC1,?,i,29.0%,6.9%,i,4.4%
CN(C(=O)C1CCCN(c2ncnc3c2nc2n3CCCCC2)C1)c1ccccc1F (stereo unspecified),.,i,29.4%,.,i,.
O=[N+]([O-])c1ccc(N2CCCCC2)c(Cl)c1N1CCCCC1,4.4%,i,-6.4%,-13.7%,i,.
O=C(Nc1ccc(NC(=O)c2ccccn2)cc1)C(=O)Nc1ccc2c(c1)OCCO2,2.4%,i,-4.9%,2.8%,i,-3.1%
COc1ccc(NC(=O)C(C2CC2)n2c(=O)c(-c3cc4ccccc4[nH]3)nc3ccccc32)cc1 (stereo unspecified),.,?,14.8%,14.1µM*,i,.

# Screening results (PubChem)
